Experimental data as given in PubChem BioAssay AID1159580 (chemical genetic matrix, 2015).
Hit rate of the full screen: of about 5,500 compounds, about 2,000 (36%) were called active. Not shown: some 18% with an inconclusive outcome. Rule as the data show it: active = normalized growth mostly below about 0.91 (no sharp cut-off); inconclusive = no clear call, values can overlap the other calls; inactive = mostly above about 0.92. The list shows a part of the results.

Test: chemical genetic growth profiling, strain panel (AID 1159580);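 also: tested at 20 µM; growth read once vehicle control cultures reached saturation at 30 °C; 1 = growth at the plate median or of vehicle wells; lower values mean less growth of the strain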
Conditions: S. cerevisiae deletion strains, growth OD
[1] = locus YDL101C, strain DUN1, active compounds read low
[2] = locus YHR030C, strain SLT2, active compounds read low
[3] = locus YHR079C, strain IRE1, active compounds read low
[4] = locus YJL095W, strain BCK1, active compounds read low
[5] = locus YJR066W, strain TOR1, active compounds read low
[6] = locus YLR113W, strain HOG1, active compounds read low
[7] = locus YNL183C, strain NPR1, active compounds read low
[8] = locus YOR231W, strain MKK1, active compounds read low
[9] = locus YPL256C, strain CLN2, active compounds read low

Measured: normalized growth

O=C(O)C1c2ccccc2C(=O)N(Cc2ccc3c(c2)OCO3)C1c1cccnc1 (configuration not stated)
inactive: locus YAL013W, strain DEP1, active compounds read low 1.02 | locus YBR229C, strain ROT2, active compounds read low 1.01 | locus YCL061C, strain MRC1, active compounds read low 0.994 | [1] 1.01 | locus YDL134C, strain PPH21, active compounds read low 0.993 | locus YDR150W, strain NUM1, active compounds read low 0.978 | locus YEL061C, strain CIN8, active compounds read low 1.04 | locus YGR078C, strain PAC10, active compounds read low 1.04 | [2] 1.05 | locus YHR087W, strain rtc3, active compounds read low 1.01 | locus YJR043C, strain POL32, active compounds read low 0.996 | locus YJR075W, strain HOC1, active compounds read low 1.03 | locus YKL190W, strain CNB1, active compounds read low 0.989 | locus YLR039C, strain RIC1, active compounds read low 1.01 | locus YLR058C, strain SHM2 (second series), active compounds read low 0.997 | locus YLR085C, strain ARP6, active compounds read low 1.02 | locus YLR262C, strain YPT6, active compounds read low 0.971 | locus YML094W, strain GIM5, active compounds read low 1.04 | locus YMR219W, strain ESC1, active compounds read low 1 | locus YMR263W, strain SAP30, active compounds read low 1 | locus YNL128W, strain TEP1, active compounds read low 0.993 | locus YNL153C, strain GIM3, active compounds read low 1.01 | locus YNL298W, strain CLA4 (second series), active compounds read low 1.04 | locus YNL322C, strain KRE1, active compounds read low 1.02 | locus YNR030W, strain Alg12, active compounds read low 1 | locus YPL055C, strain LGE1, active compounds read low 1.03 | locus YPL241C, strain CIN2, active compounds read low 0.971 | locus YPR135W, strain CTF4, active compounds read low 0.982

CC(c1cc2ccccc2s1)N(O)C(N)=O (configuration not stated)
inactive: [2] 1.01 | [3] 0.964 | [4] 0.981 | [5] 0.941 | [6] 0.944 | [7] 0.892 | [8] 0.967 | [9] 0.976

O=C(NCc1ccc2c(c1)OCO2)c1cc2ccccc2s1
active: locus YAR019C, strain CDC15, active compounds read low 0.858 | locus YBL105C, strain PKC1, active compounds read low 0.867 | locus YBR135W, strain CKS1, active compounds read low 0.87 | locus YBR136W, strain MEC1, active compounds read low 0.866 | locus YBR160W, strain CDC28, active compounds read low 0.873 | locus YDL017W, strain CDC7, active compounds read low 0.877 | locus YDL108W, strain KIN28, active compounds read low 0.888 | locus YDL132W, strain cdc53, active compounds read low 0.851 | locus YDL214C, strain PRR2, active compounds read low 0.58 | locus YDR054C, strain cdc34, active compounds read low 0.648 | locus YDR226W, strain ADK1, active compounds read low 0.874 | locus YDR477W, strain SNF1, active compounds read low 0.422 | locus YER123W, strain YCK3, active compounds read low 0.396 | locus YER133W, strain GLC7, active compounds read low 0.298 | locus YFL009W, strain cdc4, active compounds read low 0.858 | locus YFL029C, strain CAK1, active compounds read low 0.852 | locus YFR003C, strain YPI1, active compounds read low 0.872 | locus YFR019W, strain FAB1, active compounds read low 0.625 | locus YFR028C, strain CDC14, active compounds read low 0.864 | locus YGR040W, strain KSS1, active compounds read low 0.459 | locus YGR052W, strain FMP48, active compounds read low 0.406 | locus YGR092W, strain DBF2, active compounds read low 0.3 | [2] 0.14 | [3] 0.178 | locus YHR082C, strain KSP1, active compounds read low 0.571 | locus YIL147C, strain SLN1, active compounds read low 0.871 | [4] 0.144 | locus YJL157C, strain FAR1, active compounds read low 0.622 | locus YJR016C, strain ILV3, active compounds read low 0.87 | locus YJR066W, strain TOR1 (second series), active compounds read low 0.155 | [5] 0.432 | locus YKL048C, strain ELM1, active compounds read low 0.443 | locus YKL067W, strain YNK1, active compounds read low 0.675 | locus YKL101W, strain HSL1, active compounds read low 0.573 | locus YKL193C, strain SDS22, active compounds read low 0.882 | locus YKL203C, strain TOR2, active compounds read low 0.258 | [6] 0.626 | locus YLR133W, strain CKI1, active compounds read low 0.675 | locus YLR403W, strain SFP1, active compounds read low 0.583 | locus YML070W, strain DAK1, active compounds read low 0.54 | locus YMR001C, strain CDC5, active compounds read low 0.837 | locus YMR205C, strain PFK2 (second series), active compounds read low 0.692 | locus YMR277W, strain FCP1, active compounds read low 0.829 | locus YNL006W, strain LST8, active compounds read low 0.849 | locus YNL020C, strain ARK1, active compounds read low 0.663 | locus YNL161W, strain CBK1, active compounds read low 0.868 | [7] 0.322 | locus YNL207W, strain RIO2, active compounds read low 0.822 | locus YNL222W, strain SSU72, active compounds read low 0.853 | locus YNL307C, strain MCK1 (second series), active compounds read low 0.205 | locus YOL078W, strain AVO1, active compounds read low 0.842 | locus YOL136C, strain PFK27, active compounds read low 0.429 | locus YOR061W, strain CKA2, active compounds read low 0.589 | locus YOR119C, strain RIO1, active compounds read low 0.273 | [8] 0.369 | locus YOR329C, strain SCD5, active compounds read low 0.856 | locus YPL031C, strain PHO85, active compounds read low 0.392 | locus YPL153C, strain RAD53, active compounds read low 0.224 | locus YPL204W, strain HRR25, active compounds read low 0.3 | locus YPL209C, strain IPL1, active compounds read low 0.868 | [9] 0.558 | locus YPR025C, strain CCL1, active compounds read low 0.863 | locus YPR106W, strain ISR1, active compounds read low 0.882 | locus YPR111W, strain DBF20, active compounds read low 0.868 | strain NNK1, active compounds read low 0.835 | strain TSCII, active compounds read low 0.799
inactive: locus YDL028C, strain MPS1, active compounds read low 0.9 | [1] 0.912 | locus YDR052C, strain DBF4, active compounds read low 0.933 | locus YHR205W, strain SCH9, active compounds read low 0.678 | locus YJL128C, strain PBS2, active compounds read low 0.854
